# PubChem BioAssay (EPA / NIEHS)
# Inconclusive results are not listed. Activity calls are given as the source filed them. The calls were made as follows: active = hit-call score of the fitted dose curve at least 0.9, where 1 is the maximum; inconclusive = response in the unintended direction; inactive = score below 0.9.
# Legend:
# [1] = molecular target: human Protein Tyrosine Phosphatase Non-receptor Type 9 (PTPN9), PTPN9 (gene 5780) (UniProt P43378); assay: NVS_ENZ_hPTPN9: NovaScreen (NVS) Enzymatic Assay for human Protein Tyrosine Phosphatase Non-receptor Type 9 (PTPN9) (AID 2283209)
# Outline: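 Sf9-expressed enzyme in a cell-free assay, fluorescence read 1.33 h after dosing with mobility-shift separation of substrate and product. Tested at 25 uM in duplicate, then up to 50 uM; signal loss versus DMSO.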
# [2] = molecular target: rabbit Imidazoline 2 Central (I2C), CKB (gene 100009085) (UniProt P00567); assay: NVS_ENZ_rabI2C: NovaScreen (NVS) Enzymatic Assay for rabbit Imidazoline 2 Central (I2C) (AID 2283228)
# Outline: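 Rabbit brain membranes, cell-free; readout by filter-based scintillation counting 1.5 hours after dosing, loss of signal vs DMSO. Initial duplicate test at 25 uM, then concentration-response with 50 uM top concentration.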
# [3] = molecular target: Tyrosine-protein phosphatase non-receptor type 11 (Homo sapiens) (UniProt Q06124); assay: NVS_ENZ_hPTPN11: NovaScreen (NVS) Enzymatic Assay for human Protein Tyrosine Phosphatase Non-receptor Type 11 (PTPN11) (AID 2283202)
# Outline: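 Recombinant human PTPN11 activity on a fluorescent substrate, with substrate/product separated by electrophoretic mobility shift; read 0.5 h after dosing, loss of signal vs DMSO. Duplicate 25 uM screen, then concentration-response up to 50 uM.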
# [4] = molecular target: human Phosphatase and Tensin Homolog (PTEN), PTEN (gene 5728) (UniProt P60484); assay: NVS_ENZ_hPTEN: NovaScreen (NVS) Enzymatic Assay for human Phosphatase and Tensin Homolog (PTEN) (AID 2283203)
# Outline: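 Cell-free recombinant human PTEN with fluorescent substrate; product separated by electrophoretic mobility shift and read by fluorescence 1 h after dosing. Primary screen in duplicate at 25 uM, actives followed in concentration series versus DMSO.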
# [5] = molecular target: Tyrosine-protein phosphatase non-receptor type 13 (Homo sapiens) (UniProt Q12923); assay: NVS_ENZ_hPTPN13: NovaScreen (NVS) Enzymatic Assay for human Protein Tyrosine Phosphatase Non-receptor Type 13 (PTPN13) (AID 2283205)
# Outline: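 Cell-free assay of recombinant human PTPN13 with a fluorescent substrate, product separated by electrophoretic mobility shift and read 0.5 h after dosing. Primary screen at 25 uM in duplicate, then concentration-response up to 50 uM. Loss of signal fitted against DMSO.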
# [6] = molecular target: human Protein Tyrosine Phosphatase Non-receptor Type 2 (PTPN2), PTPN2 (gene 5771) (UniProt P17706); assay: NVS_ENZ_hPTPN2: NovaScreen (NVS) Enzymatic Assay for human Protein Tyrosine Phosphatase Non-receptor Type 2 (PTPN2) (AID 2283207)
# Outline: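 Cell-free recombinant enzyme with fluorescent substrate, product separated by electrophoretic mobility shift; read 1 h after dosing. Primary screen single concentration (25 uM) in duplicate; actives followed in concentration series; loss of signal versus DMSO.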
# [7] = molecular target: human Protein Tyrosine Phosphatase Non-receptor Type 4 (PTPN4), PTPN4 (gene 5775) (UniProt P29074); assay: NVS_ENZ_hPTPN4: NovaScreen (NVS) Enzymatic Assay for human Protein Tyrosine Phosphatase Non-receptor Type 4 (PTPN4) (AID 2283208)
# Outline: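 Cell-free assay of PTPN4 expressed in Sf9 cells, using a fluorescent substrate with product separated by mobility shift; read 1.33 h after dosing. Single-point screen at 25 uM, then concentration-response up to 50 uM. Loss of signal relative to DMSO.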
# [8] = molecular target: human Protein Tyrosine Phosphatase Receptor Type M (PTPRM), PTPRM (gene 5797) (UniProt P28827); assay: NVS_ENZ_hPTPRM: NovaScreen (NVS) Enzymatic Assay for human Protein Tyrosine Phosphatase Receptor Type M (PTPRM) (AID 2283215)
# Outline: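 Cell-free recombinant PTPRM with fluorogenic substrate; product separated from substrate by electrophoretic mobility shift and read by fluorescence, 1.33 h after dosing. Primary screen single concentration (25 uM) in duplicate; actives retested in concentration series; loss of signal versus DMSO.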
# [9] = molecular target: human Sirtuin 1 (SIRT1), SIRT1 (gene 23411) (UniProt Q96EB6); assay: NVS_ENZ_hSIRT1: NovaScreen (NVS) Enzymatic Assay for human Sirtuin 1 (SIRT1) (AID 2283219)
# Outline: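 Cell-free recombinant SIRT1 with a fluorescent substrate; substrate and product separated by electrophoretic mobility shift and read by fluorescence intensity, 1 h after dosing. Primary screen at 25 uM in duplicate; hits re-run in concentration-response up to 50 uM, relative to DMSO.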
# [10] = molecular target: human SRC Proto-Oncogene, Non-receptor Tyrosine Kinase (SRC), SRC (gene 6714) (UniProt P12931); assay: NVS_ENZ_hSRC: NovaScreen (NVS) Enzymatic Assay for human SRC Proto-Oncogene, Non-receptor Tyrosine Kinase (SRC) (AID 2283223)
# Outline: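 Cell-free kinase activity assay with fluorescent substrate, product separated by electrophoretic mobility shift, read 1 h after dosing. Duplicate single point at 25 uM, then concentration-response up to 50 uM; loss of signal versus DMSO.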
# [11] = molecular target: human Tropomyosin Receptor Kinase A (TRKA), NTRK1 (gene 4914) (UniProt P04629); assay: NVS_ENZ_hTrkA: NovaScreen (NVS) Enzymatic Assay for human Tropomyosin Receptor Kinase A (TRKA) (AID 2283224)
# Outline: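 Recombinant human TrkA activity read after 1 h by fluorescence with electrophoretic mobility shift separating substrate and product. Primary screen in duplicate at 25 uM; actives were rerun in concentration-response up to 50 uM. Loss of signal versus DMSO.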
# [12] = molecular target: human Tyrosine Protein Kinase Receptor Tie-2 (Tie2), TEK (gene 7010) (UniProt Q02763); assay: NVS_ENZ_hTie2: NovaScreen (NVS) Enzymatic Assay for human Tyrosine Protein Kinase Receptor Tie-2 (Tie2) (AID 2283225)
# Outline: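 Recombinant human Tie2 kinase activity was read cell-free by fluorescence with electrophoretic mobility shift, 1 hour after dosing. The screen used 25 uM in duplicate, then concentration-response up to 50 uM. Signal loss was scored against DMSO.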
# [13] = molecular target: human Protein Tyrosine Phosphatase Non-receptor Type 6 (PTPN6), PTPN6 (gene 5777) (UniProt P29350); assay: NVS_ENZ_hPTPN6: NovaScreen (NVS) Enzymatic Assay for human Protein Tyrosine Phosphatase Non-receptor Type 6 (PTPN6) (AID 2283210)
# Outline: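 Cell-free assay with recombinant PTPN6 expressed in SF9 cells, fluorescent substrate, product separated from substrate by electrophoretic mobility shift; read 1.33 hours after dosing. Primary screen in duplicate at 25 uM, actives retested in concentration series; DMSO baseline.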
# [14] = molecular target: Tyrosine-protein phosphatase non-receptor type 12 (Homo sapiens) (UniProt Q05209); assay: NVS_ENZ_hPTPN12: NovaScreen (NVS) Enzymatic Assay for human Protein Tyrosine Phosphatase Non-receptor Type 12 (PTPN12) (AID 2283204)
# Outline: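 Single-concentration duplicates (25 uM) preceded singleton concentration-response up to 50 uM for chemicals passing threshold. Cell-free recombinant PTPN12 activity was read 1.33 h after dosing via fluorescence after mobility-shift separation; loss of signal versus DMSO.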
# [15] = molecular target: human Protein Tyrosine Phosphatase Receptor Type F (PTPRF), PTPRF (gene 5792) (UniProt P10586); assay: NVS_ENZ_hPTPRF: NovaScreen (NVS) Enzymatic Assay for human Protein Tyrosine Phosphatase Receptor Type F (PTPRF) (AID 2283213)
# Outline: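 Cell-free fluorescence enzyme assay with recombinant protein and substrate; product separated by electrophoretic mobility shift. Read 1 h after dosing, single 25 uM duplicate screen, then concentration-response up to 50 uM; loss of signal vs DMSO.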
# Chain of human Protein Tyrosine Phosphatase Non-receptor Type 6 (PTPN6), PTPN6 (gene 5777) (P29350 whole entry, looked up): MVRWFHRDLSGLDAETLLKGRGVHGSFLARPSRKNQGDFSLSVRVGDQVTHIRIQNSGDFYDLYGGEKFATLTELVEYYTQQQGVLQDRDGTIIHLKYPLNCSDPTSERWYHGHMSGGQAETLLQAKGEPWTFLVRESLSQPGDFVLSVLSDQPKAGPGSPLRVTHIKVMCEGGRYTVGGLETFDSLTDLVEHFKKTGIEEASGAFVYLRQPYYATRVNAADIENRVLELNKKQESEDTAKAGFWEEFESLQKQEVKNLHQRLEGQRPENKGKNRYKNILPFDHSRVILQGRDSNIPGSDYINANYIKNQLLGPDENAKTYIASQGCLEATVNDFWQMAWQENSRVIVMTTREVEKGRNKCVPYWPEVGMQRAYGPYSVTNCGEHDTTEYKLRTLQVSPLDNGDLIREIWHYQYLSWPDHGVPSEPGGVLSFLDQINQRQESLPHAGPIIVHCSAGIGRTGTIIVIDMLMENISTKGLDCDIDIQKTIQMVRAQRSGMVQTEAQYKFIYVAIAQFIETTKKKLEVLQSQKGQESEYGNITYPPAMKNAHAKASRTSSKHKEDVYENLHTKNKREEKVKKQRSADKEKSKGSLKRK
# Chain of human Protein Tyrosine Phosphatase Non-receptor Type 2 (PTPN2), PTPN2 (gene 5771) (P17706 whole entry, looked up): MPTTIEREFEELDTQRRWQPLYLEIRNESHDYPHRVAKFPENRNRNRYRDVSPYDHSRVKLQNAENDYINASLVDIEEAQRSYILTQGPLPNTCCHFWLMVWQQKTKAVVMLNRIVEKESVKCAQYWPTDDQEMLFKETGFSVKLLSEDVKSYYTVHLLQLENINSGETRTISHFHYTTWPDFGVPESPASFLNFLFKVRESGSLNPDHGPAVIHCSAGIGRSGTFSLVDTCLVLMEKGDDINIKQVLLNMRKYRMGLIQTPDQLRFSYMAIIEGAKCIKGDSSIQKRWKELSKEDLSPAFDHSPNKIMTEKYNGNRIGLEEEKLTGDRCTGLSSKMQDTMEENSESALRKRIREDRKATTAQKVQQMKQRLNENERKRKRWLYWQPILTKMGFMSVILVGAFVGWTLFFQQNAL
# Chain of human Protein Tyrosine Phosphatase Non-receptor Type 9 (PTPN9), PTPN9 (gene 5780) (P43378 whole entry, looked up): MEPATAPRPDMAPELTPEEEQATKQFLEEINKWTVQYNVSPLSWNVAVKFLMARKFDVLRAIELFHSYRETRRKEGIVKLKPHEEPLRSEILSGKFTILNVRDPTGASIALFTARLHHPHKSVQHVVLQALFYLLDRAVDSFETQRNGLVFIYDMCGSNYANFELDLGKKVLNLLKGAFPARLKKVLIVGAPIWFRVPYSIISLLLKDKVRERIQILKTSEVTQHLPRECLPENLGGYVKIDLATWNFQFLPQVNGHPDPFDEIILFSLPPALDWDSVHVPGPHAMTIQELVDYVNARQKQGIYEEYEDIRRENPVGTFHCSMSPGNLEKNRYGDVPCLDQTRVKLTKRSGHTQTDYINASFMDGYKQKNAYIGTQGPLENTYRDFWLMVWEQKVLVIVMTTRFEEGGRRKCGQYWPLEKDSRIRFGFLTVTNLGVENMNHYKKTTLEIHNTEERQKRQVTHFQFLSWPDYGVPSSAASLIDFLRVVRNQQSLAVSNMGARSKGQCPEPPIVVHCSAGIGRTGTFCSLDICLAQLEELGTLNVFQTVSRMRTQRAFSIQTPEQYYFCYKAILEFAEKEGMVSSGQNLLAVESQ
# Chain of Tyrosine-protein phosphatase non-receptor type 13 (Homo sapiens) (Q12923 whole entry, looked up): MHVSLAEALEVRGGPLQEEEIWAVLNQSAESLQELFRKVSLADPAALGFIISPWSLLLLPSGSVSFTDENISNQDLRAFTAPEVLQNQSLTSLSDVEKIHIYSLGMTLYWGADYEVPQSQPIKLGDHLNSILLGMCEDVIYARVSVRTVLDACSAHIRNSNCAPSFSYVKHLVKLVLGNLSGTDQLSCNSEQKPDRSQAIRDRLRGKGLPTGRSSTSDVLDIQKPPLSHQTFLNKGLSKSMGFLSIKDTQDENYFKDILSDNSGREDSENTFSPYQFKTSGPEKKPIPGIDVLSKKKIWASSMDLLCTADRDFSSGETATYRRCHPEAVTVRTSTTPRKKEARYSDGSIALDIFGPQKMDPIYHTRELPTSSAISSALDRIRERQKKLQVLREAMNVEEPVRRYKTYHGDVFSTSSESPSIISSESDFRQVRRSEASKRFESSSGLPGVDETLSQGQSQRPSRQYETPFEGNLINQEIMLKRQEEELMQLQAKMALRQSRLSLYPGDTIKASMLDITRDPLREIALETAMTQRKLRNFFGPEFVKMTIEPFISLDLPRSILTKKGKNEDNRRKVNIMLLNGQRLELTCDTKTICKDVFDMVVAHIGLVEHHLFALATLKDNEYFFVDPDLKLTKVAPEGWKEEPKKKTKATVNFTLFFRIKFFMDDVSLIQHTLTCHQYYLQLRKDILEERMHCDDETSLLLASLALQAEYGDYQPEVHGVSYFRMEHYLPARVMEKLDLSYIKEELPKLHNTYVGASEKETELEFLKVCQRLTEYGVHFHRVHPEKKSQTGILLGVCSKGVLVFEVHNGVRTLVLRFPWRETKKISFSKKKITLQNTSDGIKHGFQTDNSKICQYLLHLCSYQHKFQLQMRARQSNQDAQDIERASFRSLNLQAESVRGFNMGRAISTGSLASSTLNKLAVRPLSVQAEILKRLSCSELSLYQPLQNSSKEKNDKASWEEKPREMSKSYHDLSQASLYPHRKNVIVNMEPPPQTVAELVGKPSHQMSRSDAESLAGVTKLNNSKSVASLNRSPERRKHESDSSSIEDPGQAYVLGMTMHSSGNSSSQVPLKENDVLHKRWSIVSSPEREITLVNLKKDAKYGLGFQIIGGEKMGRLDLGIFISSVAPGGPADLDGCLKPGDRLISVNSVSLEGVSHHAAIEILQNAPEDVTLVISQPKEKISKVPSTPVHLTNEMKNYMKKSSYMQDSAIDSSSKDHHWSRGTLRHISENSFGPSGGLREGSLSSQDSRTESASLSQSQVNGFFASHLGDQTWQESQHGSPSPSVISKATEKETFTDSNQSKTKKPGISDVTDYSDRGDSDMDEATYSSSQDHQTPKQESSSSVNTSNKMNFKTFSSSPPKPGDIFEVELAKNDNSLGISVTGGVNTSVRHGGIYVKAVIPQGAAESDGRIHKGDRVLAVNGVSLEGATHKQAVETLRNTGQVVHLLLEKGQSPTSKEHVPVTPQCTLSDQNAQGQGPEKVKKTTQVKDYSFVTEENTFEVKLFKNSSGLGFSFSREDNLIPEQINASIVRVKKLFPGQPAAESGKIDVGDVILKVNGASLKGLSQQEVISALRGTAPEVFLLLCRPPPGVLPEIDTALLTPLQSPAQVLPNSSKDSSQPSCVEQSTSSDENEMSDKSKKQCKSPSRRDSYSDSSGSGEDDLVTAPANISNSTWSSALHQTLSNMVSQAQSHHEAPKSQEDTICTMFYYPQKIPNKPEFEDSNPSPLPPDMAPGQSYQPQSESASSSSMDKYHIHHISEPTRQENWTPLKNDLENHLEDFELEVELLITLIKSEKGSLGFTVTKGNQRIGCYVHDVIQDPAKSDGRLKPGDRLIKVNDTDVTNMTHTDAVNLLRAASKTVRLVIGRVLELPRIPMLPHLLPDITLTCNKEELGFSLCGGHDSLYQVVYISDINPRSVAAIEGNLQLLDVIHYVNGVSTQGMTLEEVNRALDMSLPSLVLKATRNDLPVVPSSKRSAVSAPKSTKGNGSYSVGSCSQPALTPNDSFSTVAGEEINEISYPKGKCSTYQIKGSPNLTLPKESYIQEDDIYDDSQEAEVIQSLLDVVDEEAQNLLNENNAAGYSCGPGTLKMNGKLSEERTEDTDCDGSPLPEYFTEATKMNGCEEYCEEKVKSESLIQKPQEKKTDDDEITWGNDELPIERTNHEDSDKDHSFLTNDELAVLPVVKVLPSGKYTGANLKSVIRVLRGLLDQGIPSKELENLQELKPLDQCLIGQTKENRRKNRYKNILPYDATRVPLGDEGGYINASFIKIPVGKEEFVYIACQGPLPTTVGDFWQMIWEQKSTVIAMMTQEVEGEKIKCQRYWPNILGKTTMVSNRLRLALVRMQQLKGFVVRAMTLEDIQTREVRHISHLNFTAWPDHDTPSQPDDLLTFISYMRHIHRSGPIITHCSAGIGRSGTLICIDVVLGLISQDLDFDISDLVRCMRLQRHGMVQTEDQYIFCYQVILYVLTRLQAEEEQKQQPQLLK
# Chain of human Sirtuin 1 (SIRT1), SIRT1 (gene 23411) (Q96EB6 whole entry, looked up): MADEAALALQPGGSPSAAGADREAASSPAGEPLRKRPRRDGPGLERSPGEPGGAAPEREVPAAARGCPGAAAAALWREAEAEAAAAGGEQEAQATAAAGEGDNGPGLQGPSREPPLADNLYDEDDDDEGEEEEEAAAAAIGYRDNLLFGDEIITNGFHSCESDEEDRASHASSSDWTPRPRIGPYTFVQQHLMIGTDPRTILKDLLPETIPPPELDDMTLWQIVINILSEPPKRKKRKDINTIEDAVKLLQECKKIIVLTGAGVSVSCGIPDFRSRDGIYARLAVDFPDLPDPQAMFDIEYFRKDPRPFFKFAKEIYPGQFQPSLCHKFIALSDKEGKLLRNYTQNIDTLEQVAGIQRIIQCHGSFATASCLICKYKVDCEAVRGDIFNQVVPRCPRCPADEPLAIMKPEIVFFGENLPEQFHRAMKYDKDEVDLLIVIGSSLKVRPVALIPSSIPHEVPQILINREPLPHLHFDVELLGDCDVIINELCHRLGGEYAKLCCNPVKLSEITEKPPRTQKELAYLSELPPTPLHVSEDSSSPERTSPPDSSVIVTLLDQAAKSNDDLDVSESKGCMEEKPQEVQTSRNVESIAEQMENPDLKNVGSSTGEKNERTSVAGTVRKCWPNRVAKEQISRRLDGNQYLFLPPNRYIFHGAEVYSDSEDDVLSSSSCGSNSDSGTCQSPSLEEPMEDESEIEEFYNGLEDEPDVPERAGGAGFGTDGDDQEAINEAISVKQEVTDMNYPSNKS
smiles,measurement,setting,value
CN(C)c1ccc(C(=O)c2ccc(N(C)C)cc2)cc1,AC50,[1],41.7 µM (active)
same,outcome,[2],inactive
CCNS(=O)(=O)C(F)(F)C(F)(F)C(F)(F)C(F)(F)C(F)(F)C(F)(F)C(F)(F)C(F)(F)F,outcome,[3],inactive
same,outcome,[4],inactive
same,outcome,[5],inactive
same,outcome,[6],inactive
same,outcome,[7],inactive
same,outcome,[1],inactive
same,outcome,[8],inactive
same,outcome,[9],inactive
same,outcome,[10],inactive
same,outcome,[11],inactive
same,outcome,[12],inactive
c1ccc2c(c1)oc1ccccc12,outcome,[6],inactive
same,outcome,[13],inactive
same,outcome,[8],inactive
Cn1cc(-c2ccccc2)c(=O)c(-c2cccc(C(F)(F)F)c2)c1,outcome,[4],inactive
same,AC50,[6],0.115 µM (active)
CCN(CC)CCO,outcome,[1],inactive
CCC(C)c1ccc(O)cc1 (configuration not stated),outcome,[13],inactive
O=[N+]([O-])c1ccc(Oc2ccc(Cl)cc2Cl)cc1,outcome,[13],inactive
Clc1ccc(C(c2ccc(Cl)cc2)C(Cl)(Cl)Cl)cc1,outcome,[6],inactive
same,outcome,[1],inactive
same,outcome,[13],inactive
same,AC50,[9],25 µM (active)
CN(C)[C@@H]1C(=O)C(C(N)=O)=C(O)[C@@]2(O)C(=O)C3=C(O)c4c(O)cccc4[C@@](C)(O)[C@H]3C[C@@H]12,AC50,[13],25 µM (active)
CC(C)(OOC(C)(C)c1ccccc1)c1ccccc1,outcome,[13],inactive
c1ccc(C2CO2)cc1 (configuration not stated),outcome,[13],inactive
Oc1ccc2ccc3cccc4ccc1c2c34,AC50,[14],1.22 µM (active)
same,AC50,[1],1.44 µM (active)
same,AC50,[15],16.5 µM (active)
same,AC50,[12],13.6 µM (active)
ClC1=C(Cl)[C@]2(Cl)[C@H]3[C@H]([C@@H]4C=C[C@H]3C4)[C@@]1(Cl)C2(Cl)Cl,outcome,[1],inactive
C[N+](C)(C)CC1CO1 (configuration not stated),outcome,[13],inactive
CCCCCOC(=O)c1ccccc1C(=O)OCCCCC,outcome,[1],inactive
O=C1CCCO1,outcome,[5],inactive
same,outcome,[13],inactive
